BAZ2B inh: BAZ2B (human) inhibition; AID 504333; Potency, µM (titrated, usually from 114 µM), for inactives: at the highest dose activity change, negative = inhibition, most hits filed as inhibitors; 360,000 compounds, 4.4% hits; AlphaScreen BAZ2B-H3K14Ac peptide displacement; Q9UIF8; further: on the % scale 0 is the no-effect control and ±100 the full control effect; nearly all actives have a fitted effect of over 60% in size
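Complex of BAZ2B and biotin-H3K14Ac (50 nM apiece) forms over 30 min at RT, then faces library compounds up to 110 uM for another 30 min; AlphaScreen beads added, 20 min dark incubation, luminescence read.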
HP1b chromo inh: HP1-beta chromodomain-methylated histone interaction inhibition; P83916; AlphaScreen HP1-beta / biotin-H3K9me3 peptide binding; Potency, µM (top dose mostly 114 µM), without a hit: top-dose activity change, negative = inhibition, most hits filed as inhibitors; 390,000 compounds, 0.56% hits; AID 540317; further: nearly all actives have a fitted effect of over 70% in size
Target sequence (P83916 whole entry, looked up): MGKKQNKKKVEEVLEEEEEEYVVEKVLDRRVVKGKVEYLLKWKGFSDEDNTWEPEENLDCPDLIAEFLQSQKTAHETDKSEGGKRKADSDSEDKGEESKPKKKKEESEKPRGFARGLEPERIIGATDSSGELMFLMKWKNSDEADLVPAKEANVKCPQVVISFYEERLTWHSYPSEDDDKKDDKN
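HP1-beta protein (50 nM final) preincubated 30 min at room temperature with biotinylated H3(1-18)K9me3 peptide (50 nM) in PBS pH 7.4, 0.01% Tween-20, then compound added for 30 min. AlphaScreen streptavidin donor/nickel chelate acceptor beads (10 ug/mL final), 30 min dark, luminescence read.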
G9a block: G9a (human) methyltransferase inhibition | 350,000 compounds, 8.8% hits | Potency, µM (top dose mostly 102 µM), for inactives: at the top dose activity, negative = inhibition, usual class: inhibitors | AID 504332 | G9a H3K9 monomethylation, AlphaScreen, 2 h | Q96KQ7; further: on the % scale 0 is the no-effect control and ±100 the full control effect; nearly all actives have a fitted effect of over 75% in size
Target sequence (Q96KQ7 913-1193 limits assumed): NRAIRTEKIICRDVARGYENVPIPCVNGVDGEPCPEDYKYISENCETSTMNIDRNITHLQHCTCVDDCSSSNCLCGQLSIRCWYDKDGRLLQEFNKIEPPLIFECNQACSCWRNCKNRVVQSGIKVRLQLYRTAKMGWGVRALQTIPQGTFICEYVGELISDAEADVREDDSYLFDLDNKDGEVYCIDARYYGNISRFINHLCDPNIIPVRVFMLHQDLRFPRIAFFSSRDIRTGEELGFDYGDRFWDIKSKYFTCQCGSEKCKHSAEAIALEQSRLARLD
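Readings reflect AlphaScreen signal from monomethyl-H3K9 antibody detection. HMT at 20 nM; substrate b-H3K9 500 nM; cofactor SAM 20 uM; 2 h RT reaction; compounds tested as titrations in qHTS with 15 min preincubation.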
JMJD2A Tudor: inhibitors of human JMJD2A Tudor domain. Potency, µM (top dose mostly 114 µM), for the others: at the highest dose activity change, negative = inhibition, most hits filed as inhibitors. AID 504339. O75164. AlphaScreen JMJD2A-Tudor / H3K4me3 peptide binding. 390,000 compounds, 4.4% hits; further: on the % scale 0 is the no-effect control and ±100 the full control effect; nearly all actives have a fitted effect of over 50% in size
Sfp PPTase inh: blocks B. subtilis Sfp PPTase activity; AID 1490; Biochemical Sfp PPTase activity, qHTS; 310,000 compounds, 3.5% hits; Potency, µM, without a hit: largest response in the series, negative = inhibition, actives largely listed as inhibitors;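 further: the enzyme is Sfp with the accession as filed and its product quenches rhodamine fluorescence; 0% = enzyme reaction without inhibitor and -100% = no enzyme wells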
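Buffer: 50 mM Hepes-Na pH 7.6, 10 mM MgCl2, 0.01% Nonidet P-40, 0.01% BSA. Enzyme 15 nM, pre-exposed to compound 15 min; substrates then added and fluorescence change tracked over 30 min.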
The depositor's hits bear a star; u = inconclusive; x = not tested or not shown; [ ] = dose if it differs, or a comment. Rows were chosen to be rich in hits. Some 12% of all compounds tested hit in one or more screens of this group. The call rests on the fitted dose curve; in most records, active means well fitted curve in the direction sought with a large enough effect; inconclusive means small, poorly fitted or top-dose-only effect, or another doubt; inactive means no such curve, though single readings can be large; an effect the other way counts as inactive or inconclusive. Potency means the concentration at half of the fitted maximal effect.

SMILES | BAZ2B inh | HP1b chromo inh | G9a block | JMJD2A Tudor | Sfp PPTase inh
COc1ccc(CSCC(=O)N/N=C/c2ccccc2OCc2ccccc2)cc1 | -8% | 12% | -1%[2.33 µM] | -30% | 12%
CCN(CC)c1ccc(/C=C/c2ccc3ccc(OC)cc3[n+]2CC)cc1 | 40µM* | u | 25µM* | 13µM* | -21%
CC1(C)CC(=O)C2=C(C1)N=C1c3ccccc3C(=O)C1C2c1ccc(Cl)cc1 (stereo not drawn) | 13µM* | u | 10µM* | u | -27%
CCn1c(CCn2c3ccccc3c3ccccc32)n[nH]c1=S | u | 47% | 22µM* | -21% | u
CCOC(=O)c1cccc(NC(=O)c2cc3cc4ccc(C)cc4nc3s2)c1 | -12% | -13% | 13µM* | u | x
CCc1ccc(-n2nc(CO)c(C(=O)NCC(c3ccccc3)c3ccccc3)n2)cc1 | -2% | 21% | 3%[59 µM] | -2% | x
O=C1ON=C(c2ccccc2[N+](=O)[O-])/C1=C/c1cccc([N+](=O)[O-])c1O | -2% | 30% | 1µM* | u | x
C=CCn1c(Cc2cccs2)nnc1SCC(=O)c1ccc2ccccc2c1 | -9% | 14% | 28µM* | -24% | -16%
Cc1cccc(C)c1NC(=O)COC(=O)CCC(=O)c1cccs1 | -4% | u | 54% | 8%[57.1 µM] | -1%
Cc1cccc(C)c1Nc1c(-c2ccc(N3CCOCC3)cc2)nc2cnccn12 | -32% | 1% | u | u | -6%
COc1ccc(NC(=O)CC2CC3CCC2C3)cn1 (stereo not drawn) | -2% | 23% | 5% | -18% | 9%
COC(=O)CCC(=O)OC1(C)C(=O)C=C2C=C(C3CC3)N(Cc3ccc4c(c3)OCO4)C=C2C1=O (stereo not drawn) | u | -2% | 11%[12.7 µM] | -33% | -12%
CCC(C(=O)Nc1cc(C)nn1-c1nc(C)cc(C)n1)c1ccccc1 (stereo not drawn) | -37%[57.1 µM] | 18% | -41% | -18% | u
C/C(=C\C(=O)C(F)(F)F)Nc1cc(C)cc(C)c1 | 57% | 35% | -29%[12.7 µM] | -5% | -18%
O=C(O)c1ccc(-c2ncc[nH]2)cc1 | 0% | 5% | -37% | 20µM* | -7%
CN(C)C(=O)N1CCCC(C(=O)NCc2ccc(F)cc2Cl)C1 (stereo not drawn) | 14% | 29% | u | -13% | -4%
Cc1cccc(-c2nn(-c3ccccc3)cc2CNCCO)c1 | x | u | x | 10µM* | x
Cc1ccccc1NC(=O)CCS(=O)(=O)c1ccc(Br)s1 | u | -33% | 45µM* | -24% | 6%
COc1ccc(-c2nc(N3CCN(S(=O)(=O)c4ccc(C)cc4)CC3)c3ccccc3n2)cc1 | x | 6% | x | -27% | x
CCOC(=O)c1cc(S(=O)(=O)NC2CCN(C(=O)OCC)CC2)cn1C | 3% | 28% | 50µM* | -14% | -11%
Cc1ccc(N2C(N)=C(C#N)C(c3cccnc3)C3=C2CCCC3=O)cc1 (stereo not drawn) | -8% | 18% | u | -17% | -9%
O=S(=O)(/N=C(/c1ccccc1)N1CCOCC1)c1ccc(F)cc1F | x | 30% | x | 6% | x
CS(=O)(=O)c1ccc(C(=O)OCC(=O)Nc2cc(C(F)(F)F)ccc2Cl)cc1[N+](=O)[O-] | x | 26% | x | 0% | x
Cc1cccc(NC(=O)CNC(=O)c2cccc(-n3cccc3)c2)c1C | 14µM* | u | 35µM* | 14µM* | x
COc1ccc(N2CCN(CC(O)COc3ccc(C)cc3C)CC2)cc1 (stereo not drawn) | 40µM* | u | 40µM* | 45µM* | -4%
SMILES | BAZ2B inh | HP1b chromo inh | G9a block | JMJD2A Tudor | Sfp PPTase inh
Cc1cccc(-c2nc(C#N)c(N3CCCCCC3)o2)c1 | 13µM* | u | u | u | -14%
CN(C)c1ccc(NC(=O)CCCCCn2nnc3ccccc3c2=O)cc1 | -20% | 16% | 50µM* | -25% | 7%
CCC(CO)Oc1cc(NCc2ccccc2C(F)(F)F)c2ncn(C(C)C)c2c1 (stereo not drawn) | x | u | x | 45µM* | x
CC(C)(C)c1ccc(NS(=O)(=O)c2ccc(N)cc2)cc1 | -12% | 20% | u | -23% | -20%
c1ccc(-c2c3ccccc3nc3[nH]c4ccccc4c23)cc1 | 4% | 56% | 89µM* | -8% | -7%
COc1cccc(-c2noc(-c3ccc4c(c3)OCO4)n2)c1 | 1% | 18% | -24% | 4% | 13%
CCOc1ccc(N2C(=O)C(Cl)=C(N3CCOCC3)C2=O)cc1 | -29% | 25% | 50µM* | -27% | -10%
Cc1ccc(C)c(OCC(=O)NNC(=O)C2CC2)c1 | -9% | 30% | 19% | -5% | 2%
CCn1c(CC(=O)Nc2cccc(OC)c2)nnc1SCC(=O)Nc1nccs1 | 8% | 24% | 56µM* | -10% | 0%
CC(=O)Nc1nnc(-c2ccccn2)o1 | u | 16% | 28µM* | u | u
CCOc1ccccc1OCC(=O)Nc1cc2c(cc1C(=O)O)OCCCO2 | -11% | 57% | 25µM* | -1% | 79µM*
Cc1cccc(C)c1N1C(=O)C(Cl)=C(N2CCCC2)C1=O | 97% | 169% | x | 85% | 7%
CSc1ccc(CN(C)C(=O)c2cc(Cl)c3c(c2)OCCO3)cc1 | u | 13% | 56µM* | -17% | 4%
O=C(Cn1nc(Cl)nc1Cl)Nc1ccccc1 | 1% | 16% | 50µM* | 0% | 7%
O=C(Nc1cccc(-c2cn3cccnc3n2)c1)c1cc(Br)ccc1Cl | 2% | 9%[57 µM] | -19%[59 µM] | -12% | x
COc1ccc(C2CC(=O)N(CC(=O)NCC3CCCO3)c3ccccc3S2)cc1 (stereo not drawn) | 6% | 20% | 10% | -14% | 6%
O=C(NCCNCc1cccs1)c1ccccc1F | 50µM* | u | 6.3µM* | 3.5µM* | -24%

Screens (PubChem)
